High-throughput results: PubChem, National Center for Advancing Translational Sciences (NCATS)
Shown are actives, neighbours in structure and some others; about 8.8% of the full set was active somewhere.
LMNA splice mod: modulators of lamin A splicing. HeLa LMNA splicing GFP/RFP minigene ratio, 48 h. Potency, µM (titrated, usually from 46.1 µM), most hits filed as inhibitors. actives 0.01% (n = 200,000). AID 1487; active = well fitted inhibition curve with a large enough effect in the signal ratio, with a control signal flat, not every such curve was filed as active; inconclusive = small, poorly fitted or top-dose-only effect, or effect the other way, or a change in a side signal; the % refers to the signal ratio
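Read-out is the ratio of GFP to DsRed2 object intensity, acquired by 488 nm laser-scanning cytometry on HeLa lamin A-EGFP minigene reporter cells. Compound incubation 48 hrs at 37 °C in Opti-MEM with 2% FBS; DMSO 0.5% final.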
HTT ATP protect: Huntington cell model cytoprotection by ATP luminescence; PC12 HTT-Q103 induced, cytoprotection, ATP luminescence, 40 h; AID 1471; Potency, µM (highest dose often 56.4 µM), hits mostly activators; actives 0.14% (n = 230,000); also: nearly all actives have a fitted effect of over 45% in size
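PC12 cells with ecdysone-inducible HTT exon 1 Q103-GFP, induced with 100 nM tebufenozide and co-treated with library compounds in a dose series (1536-well, 1500 cells/well). Cytoprotection read as ATP content by ATPlite luminescence.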
HttQ103 aggreg: mutant huntingtin aggregation inhibition; actives 1.1% (n = 220,000); AID 1688; Potency, µM (doses to about 46.1 µM), actives largely listed as inhibitors; PC12 HttQ103-GFP aggregates, Acumen cytometry, 40 h; also: nearly all actives have a fitted effect of over 60% in size
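Quantitative HTS on tebufenozide-induced (100 nM) PC12 cells stably expressing polyQ103 Huntingtin exon 1–GFP. Reduction of bright GFP aggregates, detected by laser scanning cytometry after lysis, identified actives across the titration.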
HPGD inh: blocks human HPGD enzyme activity; P15428; purified HPGD, NADH fluorescence kinetic, PGE2 substrate; Potency, µM, hits mostly inhibitors; actives 4.3% (n = 150,000); active = well fitted inhibition curve with a large enough effect, not every such curve was filed as active; inconclusive = small, poorly fitted or top-dose-only effect, or another doubt; inactive = no such curve, though single readings can be large or run the other way
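20 nM HPGD preincubated 15 min at room temperature with compound in 50 mM Tris-HCl pH 8, 0.01% Tween 20. Started with 1 mM NAD+ and 30 uM prostaglandin E2; NADH fluorescence (360/450 nm) read 5 times over 30-s intervals, last minus first.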
ALDH1A1 block: inhibitors of human aldehyde dehydrogenase 1A1. AID 1030. Potency, µM (series often up to 75.3 µM), actives largely listed as inhibitors. Purified ALDH1A1, NADH fluorescence, propionaldehyde substrate. P00352. actives 7.3% (n = 220,000); active = well fitted inhibition curve with a large enough effect, not every such curve was filed as active; inconclusive = small, poorly fitted or top-dose-only effect, or another doubt; inactive = no such curve, though single readings can be large or run the other way
Target sequence (P00352 whole entry, looked up): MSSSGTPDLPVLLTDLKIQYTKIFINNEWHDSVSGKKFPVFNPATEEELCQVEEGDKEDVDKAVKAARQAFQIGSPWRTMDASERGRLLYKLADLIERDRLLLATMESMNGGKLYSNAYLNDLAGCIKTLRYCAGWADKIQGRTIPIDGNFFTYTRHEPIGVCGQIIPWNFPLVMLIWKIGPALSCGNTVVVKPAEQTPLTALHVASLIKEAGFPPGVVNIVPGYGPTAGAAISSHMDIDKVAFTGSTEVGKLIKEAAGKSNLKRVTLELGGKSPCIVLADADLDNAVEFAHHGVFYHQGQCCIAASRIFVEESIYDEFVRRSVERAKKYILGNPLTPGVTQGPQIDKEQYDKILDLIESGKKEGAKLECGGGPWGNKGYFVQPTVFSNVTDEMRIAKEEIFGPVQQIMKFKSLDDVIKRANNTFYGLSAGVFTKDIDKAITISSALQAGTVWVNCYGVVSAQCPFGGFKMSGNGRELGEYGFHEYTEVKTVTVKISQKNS
Hits are given with their value; [ ] = remark or other dose. Unless noted, calls follow the shape of the dose curve; as a rule, active = well fitted curve in the direction sought with a large enough effect; inconclusive = small, poorly fitted or top-dose-only effect, or another doubt; inactive = no such curve, though single readings can be large; an effect the other way counts as inactive or inconclusive.

For O=C(Cn1ncc(Cl)c(Cl)c1=O)N1CCc2ccccc21 the results were HTT ATP protect inactive, HttQ103 aggreg inconclusive and ALDH1A1 block 10µM.
Screening CCN(CC)c1ccc2c(Cl)c(Br)c(=O)oc2c1 returned LMNA splice mod inconclusive, HTT ATP protect inconclusive, HttQ103 aggreg inconclusive, HPGD inh inactive and ALDH1A1 block 3.16µM.
Cc1ccccc1-c1ccc(Nc2ccc(N3CCOCC3)cc2)nn1 was read as LMNA splice mod inconclusive, HTT ATP protect inactive[10 µM], HttQ103 aggreg inactive, HPGD inh inactive and ALDH1A1 block 8.9µM.
`CCCC1Nc2ccc(C(=O)O)cc2C2C=CCC12` (stereo not given) gave LMNA splice mod inconclusive, HTT ATP protect inactive[10 µM], HttQ103 aggreg inactive, HPGD inh inconclusive and ALDH1A1 block inconclusive.
Cn1cc(C=O)c2ccccc21 was read as HTT ATP protect inactive[10 µM], HttQ103 aggreg inactive[9.22 µM] and ALDH1A1 block 2.8µM.
`O=C(Cn1nc(-c2ccccc2)nc(Cc2ccccc2)c1=O)Nc1ccc(Cl)cc1` gave LMNA splice mod inactive.
Screening COc1ccc(OC)c(CNC(=O)c2ccc3nc(C(C)C)oc3c2)c1 returned LMNA splice mod inactive.
`COc1ccc(N(CN2C(=O)C3CCCCC3C2=O)C(=O)c2ccco2)cc1` (stereo not given) gave HTT ATP protect inactive[10 µM] and HttQ103 aggreg inactive[9.22 µM].
O=C(NCCSc1ccccc1)c1cccnc1 was read as LMNA splice mod inactive, HTT ATP protect inactive[10 µM], HttQ103 aggreg inactive, HPGD inh inactive and ALDH1A1 block inconclusive.
`c1ccc([C@H](CCN2CCCC2)c2ccccn2)cc1` gave HTT ATP protect inactive[10 µM], HPGD inh inactive and ALDH1A1 block inactive[13.5 µM].
CCOC(=O)c1c(NC(=O)COC(=O)CNC(=O)c2ccco2)sc(C)c1C was read as LMNA splice mod inconclusive, HTT ATP protect inactive[1.9 µM], HttQ103 aggreg inactive, HPGD inh inactive and ALDH1A1 block inactive.
`COc1ccc(/C=N/NC(=O)CSc2n[nH]c(=O)[nH]c2=O)cc1` gave LMNA splice mod inactive, HTT ATP protect inactive[10 µM], HttQ103 aggreg inactive, HPGD inh 20µM and ALDH1A1 block inactive.
For CN(C)c1ccc(C2N([C@H](C#N)c3ccc(N(C)C)cc3)CCCN2[C@@H](C#N)c2ccc(N(C)C)cc2)cc1 (stereo not given in full) the results were HTT ATP protect inactive[10 µM], HPGD inh inactive and ALDH1A1 block 1µM.
`Nn1cnn(Cc2ccccc2)c1=S` gave LMNA splice mod inactive, HTT ATP protect inactive[10 µM], HttQ103 aggreg inactive, HPGD inh 20µM and ALDH1A1 block 25µM.
`O=C(CSc1nnc(Cn2nnc3ccccc32)o1)Nc1cccc(Cl)c1` gave LMNA splice mod inactive, HTT ATP protect inactive, HttQ103 aggreg inactive, HPGD inh inactive and ALDH1A1 block inconclusive.
Cn1c(=O)[nH]c(=O)c2c1nc(SCC(O)CO)n2Cc1ccccc1Cl (stereo not given) was read as LMNA splice mod inactive, HTT ATP protect inactive[0.074 µM], HttQ103 aggreg inactive, HPGD inh inactive and ALDH1A1 block 14µM.
For Oc1ccc(Nc2nc(-c3ccc(Cl)cc3)cs2)cc1 the results were HTT ATP protect inactive, HPGD inh inactive and ALDH1A1 block inactive.
CCOc1cc(/C=C2/C(=O)N(c3ccccc3)N=C2C)ccc1OC(=O)c1cccs1 was read as LMNA splice mod inactive, HTT ATP protect inactive, HttQ103 aggreg inactive, HPGD inh 20µM and ALDH1A1 block inconclusive.
For COc1cc(-c2ccc(N=C=O)c(OC)c2)ccc1N=C=O the results were HTT ATP protect inactive, HPGD inh inconclusive and ALDH1A1 block inconclusive.
`O=C(N/N=C/c1ccccn1)c1cccs1` gave LMNA splice mod inactive, HTT ATP protect inactive, HttQ103 aggreg inconclusive and ALDH1A1 block inconclusive.
COc1ccccc1N1CCN(C(=O)CSc2nnc3c4ccccc4n(CC(=O)O)c3n2)CC1 was read as LMNA splice mod inactive, HTT ATP protect inactive[10 µM], HttQ103 aggreg inactive, HPGD inh inactive and ALDH1A1 block inactive.
For CC(=O)c1ccc(C)cc1OC(=O)c1cccc(F)c1 the results were LMNA splice mod inactive[9.22 µM], HTT ATP protect inactive, HttQ103 aggreg inactive and ALDH1A1 block inconclusive.
Screening O=C1CC(N2CCN(c3ccccc3)CC2)C(=O)N1c1ccc2c(c1)OCCO2 (stereo not given) returned LMNA splice mod inactive, HTT ATP protect inactive[0.074 µM], HttQ103 aggreg inactive, HPGD inh inactive and ALDH1A1 block inactive.
`O=C(c1ccccc1)c1ccc2nc(Nc3ccccc3Cl)c3nncn3c2c1` gave LMNA splice mod inactive.
Screening CCN(CC)S(=O)(=O)c1ccc2oc(SCC(=O)NCc3ccccc3)nc2c1 returned LMNA splice mod inconclusive, HTT ATP protect inactive[10 µM], HttQ103 aggreg inactive, HPGD inh inactive and ALDH1A1 block inactive.
O=C(NCCc1ccccc1)c1ccc(Br)o1 was read as LMNA splice mod inactive, HTT ATP protect inactive, HttQ103 aggreg inactive, HPGD inh inconclusive and ALDH1A1 block inconclusive.
Screening O=c1c2c(-c3cccs3)csc2[nH]c(=S)n1-c1ccccc1 returned LMNA splice mod inactive, HTT ATP protect inactive, HttQ103 aggreg inactive, HPGD inh 28µM and ALDH1A1 block 22µM.
COc1ccc(Oc2ncc3nc(-c4ccc(F)cc4)c(=O)n(CCC#N)c3n2)cc1 was read as LMNA splice mod inactive, HTT ATP protect inactive and ALDH1A1 block inactive.
Cc1nc(NCc2ccccc2)c2nc(-c3ccccc3)n(CCN3CCOCC3)c2n1 was read as HTT ATP protect inactive, HPGD inh inconclusive and ALDH1A1 block inconclusive.
`CCOC(=O)c1ccc(NC(=O)CC2OCCN(CC)C2=O)cc1` (stereo not given) gave LMNA splice mod inactive, HTT ATP protect inactive, HttQ103 aggreg inactive, HPGD inh inactive and ALDH1A1 block 1.8µM.
Screening OCc1ccccc1 returned LMNA splice mod inactive, HTT ATP protect inconclusive, HttQ103 aggreg inactive, HPGD inh inactive and ALDH1A1 block inactive.
`COC(=O)CN1C(=O)C2(C(C#N)=C(N)Oc3cc(C)oc(=O)c32)c2ccccc21` (stereo not given) gave LMNA splice mod inactive, HTT ATP protect inactive, HttQ103 aggreg inactive, HPGD inh inactive and ALDH1A1 block 6.31µM.
Cc1noc(C)c1-c1ccc2ncnc(NC3CC3)c2c1 was read as LMNA splice mod inconclusive, HTT ATP protect inactive, HPGD inh 14.1µM and ALDH1A1 block inactive.
O=C(Oc1ccc(Br)cc1C(=S)N1CCCC1)c1ccccc1F was read as LMNA splice mod inconclusive, HttQ103 aggreg inactive, HPGD inh 25µM and ALDH1A1 block 11µM.
Screening O=C(O)c1ccc(NC2CC(=O)N(Cc3ccccc3)C2=O)cc1 (stereo not given) returned LMNA splice mod inactive, HTT ATP protect inactive, HttQ103 aggreg inactive and ALDH1A1 block inconclusive.
Screening Clc1nnc(NN=C2CCCC2)c2ccccc12 returned LMNA splice mod inconclusive, HttQ103 aggreg inactive, HPGD inh inactive and ALDH1A1 block 2.82µM.
For CCOc1ccc(C(=O)Nc2nc3ccccc3[nH]2)cc1OCC the results were LMNA splice mod inactive, HTT ATP protect inactive[10 µM], HttQ103 aggreg 12.6µM and ALDH1A1 block inactive.
For O=Cc1ccc(-n2cc(C=O)c3ccccc32)cc1 the results were LMNA splice mod inactive, HTT ATP protect inactive[10 µM], HttQ103 aggreg inactive and ALDH1A1 block 11µM.
